Data taken from PubChem BioAssay AID493035 (The Scripps Research Institute Molecular Screening Center, 2011).
Hit rate of the full screen: of about 2,000 compounds, about 45 (2%) were called active. The entries come from a sample that favours actives as a whole. Unmarked numbers belong to inactive results.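 The calls were made as follows: active = inhibition above the mean of all tested compounds plus 3 SD (cut at about 49% in these data); inactive = the rest.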

biological target: Perilipin-5 (Homo sapiens) + 1-acylglycerol-3-phosphate O-acyltransferase ABHD5 (Homo sapiens) (UniProt Q00G26+Q8WTS1); assay: ABHD5-PLIN5 interaction inhibitors, pilot screen, cell lysate, split luciferase complementation, luminescence, NIH validation set (AID 493035);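 also: 0% = DMSO only wells while the 100% control is not stated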; conditions: split G. princeps luciferase complementation, lysates, 4 h; at 7.9 µM, active compounds read high
Sequence (Q00G26 whole entry, looked up): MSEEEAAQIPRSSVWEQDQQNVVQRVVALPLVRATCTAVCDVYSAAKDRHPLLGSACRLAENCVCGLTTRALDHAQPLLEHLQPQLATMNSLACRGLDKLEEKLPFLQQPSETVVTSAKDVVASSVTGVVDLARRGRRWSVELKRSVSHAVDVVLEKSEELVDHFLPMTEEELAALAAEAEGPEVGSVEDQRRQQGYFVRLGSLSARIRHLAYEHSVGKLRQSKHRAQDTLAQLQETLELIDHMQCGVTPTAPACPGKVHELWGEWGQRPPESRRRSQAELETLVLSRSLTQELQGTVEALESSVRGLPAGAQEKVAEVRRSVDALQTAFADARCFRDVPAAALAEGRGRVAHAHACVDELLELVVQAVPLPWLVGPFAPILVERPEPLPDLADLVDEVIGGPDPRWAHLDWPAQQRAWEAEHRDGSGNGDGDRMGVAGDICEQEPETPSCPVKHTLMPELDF
Sequence (Q8WTS1 whole entry, looked up): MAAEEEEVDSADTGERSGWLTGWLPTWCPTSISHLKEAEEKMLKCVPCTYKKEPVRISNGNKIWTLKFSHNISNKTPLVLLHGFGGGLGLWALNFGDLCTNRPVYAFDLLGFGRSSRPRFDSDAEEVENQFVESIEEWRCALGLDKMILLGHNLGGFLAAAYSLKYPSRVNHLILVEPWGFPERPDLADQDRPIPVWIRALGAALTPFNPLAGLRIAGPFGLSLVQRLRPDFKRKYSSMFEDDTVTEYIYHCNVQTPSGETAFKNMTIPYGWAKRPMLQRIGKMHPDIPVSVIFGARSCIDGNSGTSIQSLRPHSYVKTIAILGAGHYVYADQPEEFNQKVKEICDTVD

Compound	inhibition
C/C(=N/N1CCN(Cc2cccc3ccccc23)CC1)c1cccnc1	-8.01%
Cc1ccc2c(CC(=O)O)coc2c1	-6.46%
COc1cccc2c(=O)c(C/C=C(/C)Cl)c(C)[nH]c12	-0.4%
Cc1ccc2c(c1)C(O)(CC(=O)/C=C/C=C/c1ccccc1)C(=O)N2 (centres undefined)	24.3%
CCCC(CCC)C(=O)OC1C[C@H]2CC[C@@H](C1)[N+]2(C)C (some centres undefined)	-9.28%
Cc1ccc2[nH]c3c(=O)n(CCCN4CCN(C)CC4)cnc3c2c1	-5.12%
COc1ccc2cc(-c3nc4ccccc4n3C)c(=O)oc2c1	-5.19%
O=C(Nc1ncc2c(n1)CC(c1ccco1)CC2=O)c1ccco1 (centres undefined)	0.31%
CC(C)=CCC(C)(C)/C=N/NC(N)=O	-11.2%
COc1ccc(-c2c3c(=O)n(C)c(=O)n(C)c3cn2C2CCCCC2)cc1	7.04%
O=C1c2ccccc2C2(c3ccccc3)NCCN12 (centres undefined)	0.12%
O=C(COc1ccc2ccc(=O)oc2c1)c1ccccc1	-3.28%
O=C(NCc1ccc(N2CCCC2=O)cc1)c1ccc(F)cc1	7.2%
CC(C)CCOCC(=O)Nc1cccc(C(=O)O)c1	-0.57%
Cc1cc(=O)c2c(O)c(O)ccc2o1	-3.3%
Cc1ccccc1OCCSc1nc2ncnc(N)c2[nH]1	-10.3%
CSCCC(NC(=O)/C(=C/c1ccc2c(c1)OCO2)NC(=O)c1cccc([N+](=O)[O-])c1)C(=O)O (centres undefined)	5.37%
CCOc1cc2c(cc1OCC)C(c1ccccc1)N(c1ccc(C(=O)O)cc1)C(=O)C2 (centres undefined)	5.15%
O=C(CN1CC[n+]2c(-c3cccs3)csc21)c1ccc(Br)cc1	51.8% (active)
O=C1N[C@@H](Cc2cnc[nH]2)C(=O)N2CCC[C@@H]12	-13.3%
CC(C)Cc1cc(C(=O)N2CCC(N3CCC(C(=O)N4CCCC4)CC3)CC2)n[nH]1	-3.07%
COc1ccc(O)c(C(=O)/C=C/c2cc3ccccc3o2)c1	73.2% (active)

Compound	inhibition
CCOC(=O)c1c(C)oc2cc(Br)c(OC(C)C(=O)OCC)cc12 (centres undefined)	-0.05%
O=C(O)c1ccc(C(=O)C(=O)c2ccccc2)cc1	-3.75%
C=CCC1(O)C(=O)N2C(=C1C(=O)N1CCOCC1)c1ccccc1CC2(C)C (centres undefined)	0.31%
CC1(C)c2ccccc2N2CC(=O)NC21/C=C/c1ccco1 (centres undefined)	50.2% (active)
COc1cc2c(cc1OC)/C(=C/c1ccc(Cl)cc1)C(=O)OC2	33.3%
Cc1ccc(S(=O)(=O)NC(=O)Nc2cc(C)ccc2F)cc1	-7.32%
COc1ccc2nc(C)cc(Nc3ccccc3O)c2c1	-5.57%
Cc1ccc(N2C(=O)c3ccccc3C2=O)cc1C	-3.44%
CS(=O)(=O)Oc1ccc2c(c1)O/C(=C\C=C\c1ccccc1)C2=O	53.5% (active)
COc1ccccc1C(O)c1nccn1C (centres undefined)	-0.96%
Nc1ccc2cn[nH]c2c1	-10.6%
COc1ccc(C2=CC(=O)C=CC2=O)cc1	69.1% (active)
COc1ccccc1C(CC(=O)Nc1ccccc1C)c1ccc(OC(C)C)cc1 (centres undefined)	1.65%
COc1ccc2cc[nH]c2c1	5.24%
COc1ccccc1CCn1cnc2c3cc(C)ccc3n(C)c2c1=O	12.2%
CCCOc1ccc(-c2cc(C(=O)NCC3CCCO3)c3ccccc3n2)cc1 (centres undefined)	-0.81%
COc1ccc(C(=O)COc2ccc(F)cc2)c(O)c1	-6.5%
COc1cccc(/C=C/C(=O)c2c(O)cc(C)oc2=O)c1O	44.4%
COc1ccc(-c2cc(C(=O)N3CCOCC3)c3cc(C)ccc3n2)cc1	-3.27%
O=C(COc1ccc2c(-c3ccccc3)cc(=O)oc2c1)NCc1cccs1	9.91%
COc1ccc(C(=O)Oc2ccc3c(C)cc(=O)oc3c2C(C)=O)cc1	2.94%
N#C/C(C(N)=O)=c1/ccc2c(c1)N1C3=C(CCCC3)CC3CCCCC31N=2 (centres undefined)	25.4%

Compound	inhibition
COc1ccccc1C(CCN(Cc1ccccc1)C(C)=O)c1ccco1 (centres undefined)	7.01%
CC(C)[C@H](NC(=O)[C@@H]1CSCN1C(=O)OC(C)(C)C)C(=O)NCC1CCC(C(=O)O)CC1 (some centres undefined)	-18.6%
O=C(/C=C/c1ccc2c(c1)OCO2)NCc1ccc(F)cc1	1.71%
Cc1ccc(S(=O)(=O)N[C@@H](Cc2ccccc2)C(=O)CCl)cc1	84.4% (active)
c1cc(-c2ccncc2)ccn1	-3.86%
Nc1ccc(-c2nc3ncccc3o2)c(Cl)c1	-10.8%
COc1cc(/C=C(\C#N)C(=O)N2CCc3ccccc32)ccc1O	50.3% (active)
COc1cc(OC)c2c(C)c(Cl)c(=O)oc2c1	-6.84%
Cn1cc(/C=C/C(=O)c2ccccc2)c2ccccc21	13.7%
Cc1ccc(CSCC(=O)NCCCN2CCOCC2)cc1	2.33%
COc1ccc(/C=C/C(=O)c2cc3cccc(OC)c3oc2=O)cc1	69.5% (active)
CC1(C)CC(NC(=O)C23CCC(C)(C(=O)C2=O)C3(C)C)CC(C)(C)N1 (centres undefined)	-7.41%
O=C1ON=C(c2ccc(Cl)cc2)/C1=C/c1ccc(O)cc1	70.2% (active)
Cc1oc2c(C)c3oc(=O)c4c(c3cc2c1C)CCCC4	1.69%
Cc1ccc(S(=O)(=O)N2CCC(C(=O)N[C@@H](C)C(=O)NC3CCS(=O)(=O)C3)CC2)cc1 (some centres undefined)	-6.13%
COc1ccc([C@H]2[C@H](C(=O)OC(C)(C)C)N3N=Cc4ccccc4C3C23C(=O)c2ccccc2C3=O)cc1OC (some centres undefined)	0.07%
CCOC(=O)C(=Cc1ccccc1OC)C(=O)OCC	47.9% (active)
CCN(CC)C(=S)SSC(=S)N(CC)CC	95.2% (active)
CC(C)C12CN3CC(C(C)C)(CN(C1)C3c1ccccc1O)C2=O (centres undefined)	0.76%
COc1ccc(/C=C2\CCc3ccccc3C2=O)c(OC)c1OC	-7.62%
